From PubChem BioAssay
Shiga toxin inh: A qHTS for Small Molecule Inhibitors of Shiga Toxin | inhibition, % at 38.7 µM | Vero cells, Shiga toxin protein synthesis inhibition reporter | hit rate 9.2% among 290,000 | AID 2315, 2010; in the data active = inhibition mostly above about 28%, no sharp cut-off; inactive = mostly below about 43%; also: 0% is about no effect
NS1 inh: qHTS Assay for Inhibitors of Influenza NS1 Protein Function; Potency, µM (highest dose often 46.1 µM), for the others: at the top dose activity, positive = more growth; hit rate 0.4% among 270,000; AID 2326, 2010; calls by dose curve; also: potency is read from the fitted curve at half-maximal effect; actives are rising curves; nearly all actives have a fitted effect of over 50% in size
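In this qHTS, NS1 from influenza A is expressed in budding yeast, where it slows growth. Cells are switched from glucose to 2% galactose medium (pH 6.0, -URA), treated with compound, and growth recovery is read at OD600.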
CHX counter: Cycloheximide Counterscreen for Small Molecule Inhibitors of Shiga Toxin. cell reporter, cycloheximide protein synthesis inhibition counterscreen. max response, %. hit rate 12% among 300,000; in the data active = max response mostly above about 13%, no sharp cut-off; inactive = mostly below about 14%; also: read at 38.3 µM for the half of the compounds with a filed dose; 0% is about no effect
AmpC inh no detg: qHTS Inhibitors of AmpC Beta-Lactamase (assay without detergent). Potency, µM (series often up to 57.1 µM), without a hit: top-dose activity change, negative = inhibition, hits mostly inhibitors. P00811. hit rate 0.52% among 330,000. AmpC nitrocefin hydrolysis, absorbance 480 nm, 0.0001% Triton;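 also: potency is read from the fitted curve at half-maximal effect; plate controls were no compound for no effect and no enzyme for full effect; nearly all actives have a fitted effect of over 20% in size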
Target sequence (P00811 whole entry, looked up): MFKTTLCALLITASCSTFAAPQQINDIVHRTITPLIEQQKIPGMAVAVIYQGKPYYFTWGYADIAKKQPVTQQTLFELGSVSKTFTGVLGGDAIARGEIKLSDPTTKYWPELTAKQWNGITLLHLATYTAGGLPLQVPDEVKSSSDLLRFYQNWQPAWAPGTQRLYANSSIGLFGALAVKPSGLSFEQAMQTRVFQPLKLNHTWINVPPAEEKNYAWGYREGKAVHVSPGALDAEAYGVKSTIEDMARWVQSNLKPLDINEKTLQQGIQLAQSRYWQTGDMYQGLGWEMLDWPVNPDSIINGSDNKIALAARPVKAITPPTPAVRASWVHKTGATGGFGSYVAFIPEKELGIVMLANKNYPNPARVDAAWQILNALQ
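20 mM phosphate pH 7.0 + 0.01% (detergent screen) or 0.0001% Triton X-100; 5.3 nM AmpC reagent; cpd preinc 15 min RT; nitrocefin (800 uM stock) to start; A480 q20 s × 4 min; Activity was normalised to no-enzyme and no-compound control wells.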
AmpC detergent: qHTS Inhibitors of AmpC Beta-Lactamase (assay with detergent); hit rate 0.041% among 370,000; AmpC hydrolysis of nitrocefin, absorbance 480 nm, 0.01% Triton; Potency, µM (top dose mostly 114 µM), for the others: at the top dose activity change, negative = inhibition, actives largely listed as inhibitors; P00811; AID 485294, 2010;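 also: potency is read from the fitted curve at half-maximal effect; 0% = no-compound wells and -100% = no-enzyme wells; nearly all actives have a fitted effect of over 25% in size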
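AmpC (5.3 nM in the dispensed reagent) in 20 mM phosphate pH 7.0 with 0.01% (detergent screen) or 0.0001% Triton X-100 was preincubated with compounds for 15 min at room temperature. Nitrocefin was then added from an 800 uM solution, and hydrolysis was followed at 480 nm.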
NS1 inh valid: Assay for Inhibitors of Influenza NS1 Protein Function: Hit Validation; influenza NS1 function cell assay, 15-point titration; shares compounds with NS1 inh; activity change, negative = inhibition, % at 32.9 µM; 1,400 tested, under 10 active; AID 492980, 2010; calls by dose curve; also: 0% is about no effect
* marks the source's active call; other numbers are inactive results. The entries come from a sample that favours hits as a whole. Unless noted, calls follow the shape of the dose curve; as a rule, active = well fitted curve in the direction sought with a large enough effect; inconclusive = small, poorly fitted or top-dose-only effect, or another doubt; inactive = no such curve, though single readings can be large; an effect the other way counts as inactive or inconclusive.

What do the screens show for `CCN(CC)c1ccc(C=C(c2nnnn2-c2ccccc2)c2nnnn2-c2ccccc2)cc1`?
Shiga toxin inh: 30.3; NS1 inh: 7.94µM*; CHX counter: 1.4; AmpC inh no detg: inconclusive; AmpC detergent: -12.7%; NS1 inh valid: 15.5

What do the screens show for `O=Cc1cn(Cc2ccc(Br)cc2)c2ccccc12`?
Shiga toxin inh: 3.3; NS1 inh: -4.1%; CHX counter: 0.4; AmpC inh no detg: -32.6%; AmpC detergent: -0.1%

What do the screens show for `COc1cccc(N2CC(O)=C(c3ccccc3)C2=N)c1`?
Shiga toxin inh: -9.9; NS1 inh: 7.08µM*; CHX counter: -1.7; AmpC inh no detg: -4.7%; AmpC detergent: 5.5%; NS1 inh valid: 0.5

What do the screens show for `Cc1c(CC(=O)O)c(=O)oc2cc(OCc3ccc(F)cc3F)ccc12`?
Shiga toxin inh: 9.6; NS1 inh: 6.1%; CHX counter: 4.7; AmpC inh no detg: -16.9%; AmpC detergent: -12.2%

Results for COc1ccccc1CN1CCN(C(CC(C)C)c2nnnn2Cc2cccs2)CC1 (stereo unspecified) ?
Shiga toxin inh: -1.4; NS1 inh: -9.3%; CHX counter: 4.4; AmpC inh no detg: 34.7%; AmpC detergent: -4.7%

Results for CCc1ccccc1NC(=S)N1CCCCCC1 ?
Shiga toxin inh: -10.6; NS1 inh: 8.4%; CHX counter: 1.3; AmpC inh no detg: -1.5%; AmpC detergent: 3.9%

How did CCCCN=C1NN=C(c2ccc3c(c2)OCCO3)CS1 do in these assays?
Shiga toxin inh: 34.9; CHX counter: 19.4; AmpC inh no detg: -26.0%; AmpC detergent: -0.2%

How did COc1ccc(-c2nn(CCC#N)cc2C(=O)Nc2cccc(C(=O)O)c2)cc1[N+](=O)[O-] do in these assays?
Shiga toxin inh: -4.3; NS1 inh: 10.0%; CHX counter: -5.7; AmpC inh no detg: -14.8%; AmpC detergent: -5.7%

How did O=C(Nc1nc2ccc(S(=O)(=O)N3CCCCC3)cc2s1)c1ccncc1 do in these assays?
Shiga toxin inh: 2.3; NS1 inh: 10µM*; CHX counter: -4.2; AmpC inh no detg: 64.2%; AmpC detergent: -7.5%; NS1 inh valid: -28.3

How did COCCNC(=O)Cn1c(=O)n(Cc2ccc(C(=O)NCc3ccco3)cc2)c(=O)c2ccccc21 do in these assays?
Shiga toxin inh: 6.2; NS1 inh: inconclusive; CHX counter: 3.0; AmpC inh no detg: 43.3%; AmpC detergent: 0.6%; NS1 inh valid: 2.0

Results for COCc1cc(CN2CCCC2)c(O)c2ncccc12 ?
Shiga toxin inh: -9.7; NS1 inh: 0.708µM*; CHX counter: 17.5; AmpC inh no detg: 64.3%; AmpC detergent: -4.5%; NS1 inh valid: inconclusive

What do the screens show for `CCN(CC)C(=O)CSc1nc(O)cc(=O)n1-c1ccccc1OC`?
Shiga toxin inh: -4.6; NS1 inh: 8.91µM*; CHX counter: 4.8; AmpC inh no detg: -5.4%; AmpC detergent: -10.1%; NS1 inh valid: 37.2

How did CC1CCn2c(nc3cc(C(=O)NCc4ccccc4)ccc32)C1 (stereo unspecified) do in these assays?
AmpC detergent: 19.2%

What do the screens show for `Cc1cc(C)c2oc(C(=O)Nc3c(C)n(C)n(-c4ccccc4)c3=O)cc(=O)c2c1`?
AmpC detergent: 13.0%

Results for O=C(Cc1ccsc1-c1ccccc1)NO ?
Shiga toxin inh: 18.2; NS1 inh: inconclusive; CHX counter: -4.0; AmpC inh no detg: -16.9%; AmpC detergent: 4.6%; NS1 inh valid: 8.0

How did CCOc1ccc(NC(=S)NC(=O)/C=C/c2ccc(OC)c(OC)c2)c([N+](=O)[O-])c1 do in these assays?
Shiga toxin inh: -4.1; NS1 inh: 3.98µM*; CHX counter: -1.5; AmpC inh no detg: -37.2%; AmpC detergent: 11.5%; NS1 inh valid: -22.7

What do the screens show for `COc1ccc(/C=C/C(=O)NC(=S)Nc2ccccc2)cc1OC`?
Shiga toxin inh: 18.1; NS1 inh: 4.8%; CHX counter: 5.1; AmpC inh no detg: -11.7%; AmpC detergent: 0.1%
